# Laboratory results published in the supplement of paper PMC10338343.
# ± gives the standard deviation.
# Legend:
# [1] = tested on: MILI (PIWIL2) piRISC loaded with L1MC piRNA (26 nt); assay: pre-steady-state target cleavage rate (min^-1); guide: L1MC piRNA 5'p-UAACUAAAUACUAUGCAAGCUGUAGG; higher = faster piRNA-guided slicing of the target; conditions: auxiliary factor: 500 nM mouse GTSF1
# How it was run: (§1)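 Active affinity-purified piRISC (1 nM) loaded with one synthetic guide was mixed with a transcribed, DNA-blocked target RNA library (0.1 nM), with or without 500 nM GTSF1 partner protein, in HEPES–potassium acetate buffer at 33 °C for 0–8 or 0–960 min. Uncleaved targets were sequenced, normalised to depth and to weakly complementary targets, and pooled across three trials, with k3 capped at 0.0001 min^-1. The pre-steady-state cleavage rate was determined with a burst-and-steady-state fit.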
# [2] = tested on: EfPiwi piRISC loaded with L1MC piRNA (26 nt); assay: pre-steady-state target cleavage rate (min^-1); auxiliary factor: 500 nM Ephydatia muelleri Gtsf1; guide: L1MC piRNA 5'p-UAACUAAAUACUAUGCAAGCUGUAGG; MIWI and MILI are mouse PIWI proteins and EfPiwi is from a freshwater sponge; tags in brackets are library labels; higher = faster piRNA-guided slicing of the target
# How it was run: as §1
Sequence,pre-steady-state target cleavage rate [1],pre-steady-state target cleavage rate [2]
UCCUGCUACAGGUUCCAUAGUAUUUAGUUA,0.00943 ± 0.0066,0.00222 ± 0.0021
UCCUCCUACUGCUUGCAUAGUAUUUAGAAA,0.0658 ± 0.017,0.00462 ± 0.0021
UCCUGGAUGAGCUUGCAUAGUAUUUAGUCUA,0.0419 ± 0.013,0.00413 ± 0.0026
UCCUCCUACAGCUUGCAUAGUAUUUGUUA,0.203 ± 0.04,0.00561 ± 0.0026
UCCUGGAUGUGCUUCCAAAGUAUUUAGUUA,0.0214 ± 0.0068,0.00463 ± 0.0046
